Inconclusive results are not listed. Activity calls are given as the source filed them. Calls follow the shape of the dose curve; as a rule, active = well fitted inhibition curve with a large enough effect; inconclusive = small, poorly fitted or top-dose-only effect, or effect the other way; inactive = flat fitted curve, though single readings scatter.
molecular target: Ubiquitin carboxyl-terminal hydrolase 2 (Homo sapiens) (UniProt O75604); assay: Confirmation Assay for Inhibitors of Ubiquitin-specific Protease USP2a Using CHOP2 as the Reporter; settings: USP2 core, Ub-CHOP2 coupled reporter fluorescence; series mostly up to 38.3 µM; activity change, negative = inhibition: at the top concentration; also: nearly all actives have a fitted effect of over 55% in size;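 as to activity change, negative = inhibition: plate controls were DMSO wells for no effect and full inhibition by NEM control for full effect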
Sequence (O75604 whole entry, looked up): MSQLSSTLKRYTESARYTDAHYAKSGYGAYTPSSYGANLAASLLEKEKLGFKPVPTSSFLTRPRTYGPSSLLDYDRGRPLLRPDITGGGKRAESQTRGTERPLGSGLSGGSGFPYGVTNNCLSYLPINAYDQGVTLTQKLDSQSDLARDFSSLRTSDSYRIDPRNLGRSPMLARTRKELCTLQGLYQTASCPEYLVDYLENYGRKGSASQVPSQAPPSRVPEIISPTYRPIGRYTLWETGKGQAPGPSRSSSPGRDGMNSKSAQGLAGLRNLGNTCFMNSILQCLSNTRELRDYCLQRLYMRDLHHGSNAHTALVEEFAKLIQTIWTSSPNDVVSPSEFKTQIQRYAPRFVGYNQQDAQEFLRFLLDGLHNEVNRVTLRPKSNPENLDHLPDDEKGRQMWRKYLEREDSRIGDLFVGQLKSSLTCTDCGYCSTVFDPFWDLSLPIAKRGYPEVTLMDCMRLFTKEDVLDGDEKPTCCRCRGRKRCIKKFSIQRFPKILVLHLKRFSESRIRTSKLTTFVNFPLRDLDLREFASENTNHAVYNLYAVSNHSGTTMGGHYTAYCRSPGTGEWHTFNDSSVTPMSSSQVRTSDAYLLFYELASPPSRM
In short: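 Ub-CHOP2 cleavage coupled to reporter activation was read by fluorescence after 60 min at RT, with 25 nM final Ub-CHOP2 and substrate. Enzyme (10 nM final USP2 core) first sat 30 min with compound; data were normalized to NEM and fitted to concentration-response curves.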
Potency is read from the fitted curve at half-maximal effect.

Activity change, negative = inhibition, inactive:
CC(C)n1c(/C=C/[C@H](O)C[C@H](O)CC(=O)O)c(-c2ccc(F)cc2)c2ccccc21 1.97%
O=C1c2ccccc2C(=O)N1CCCCn1c(=O)oc2ccccc21 -0.817%
COc1cc(-c2nc(-c3ccc4c(c3)-c3ccccc3S4(=O)=O)c(-c3ccccc3)[nH]2)cc(OC)c1O -1.03%
O=C(Nc1nnc(-c2ccco2)s1)C1CCCCC1 0.407%
CC1CCCCC1NC(=O)CSCC(=O)O (stereo not given) 0.575%
COc1cc(NC(=O)COC(=O)CSc2ccccc2F)c(C)cc1[N+](=O)[O-] -2.68%
O=C(Nc1ccc(S(=O)(=O)Nc2ncccn2)cc1)c1ccc(S(=O)(=O)N2CCCC2)cc1 -1.15%
O=C(Cc1cc(=O)[nH]c(=O)[nH]1)NCC1CCCO1 (stereo not given) 2.54%
COc1ccc(-n2c(=S)[nH]c3cc(C(=O)NCc4ccc(F)cc4)ccc3c2=O)c(OC)c1 -2.17%
CCN(CC)S(=O)(=O)c1ccc(-c2nnc(SCC(=O)Nc3ccc4c(c3)OCO4)o2)cc1 -22%
O=C(COc1ccccc1)Nc1nnc(-c2ccc(Cl)s2)o1 0.422%
CC(=O)Nc1ccc(NC(=O)C2CCCN(S(=O)(=O)c3ccc(Cl)cc3)C2)cc1 (stereo not given) 10.2%
CCCCC1NC(C(=O)O)CS1 (stereo not given) 6.61%
COc1cccc(/C=N/n2c(SC)nnc2-c2ccccc2)c1O 1.92%
O=C(CSc1nc(O)cc(=O)n1-c1ccccc1)NC1CCCCC1 1.96%
Cc1ccc2nc(NCCCNC(=O)c3cnccn3)c(C#N)cc2c1 2.19%
Cc1cccc(NC(=S)NCc2ccc3c(c2)cc(C)n3C)c1C -1.59%
Cc1ccc(C(=O)NCCCc2ccccc2)s1 -1.2%
Cc1ccc(C(=O)COC(=O)CNC(=O)CN2C(=O)c3ccccc3C2=O)cc1 5.5%
CN1CCN(CCCCOc2ccc(F)cc2)CC1 -1.91%
C=CCn1c(N)c(C(=O)NCc2cccnc2)sc1=S -0.483%
Cc1ccccc1[C@@H]1C(C#N)=C(N)S[C@H]1C(=O)c1ccccc1 -2.6%
CN(c1ccccc1)S(=O)(=O)c1ccc(Cl)c(C(=O)NCCc2c[nH]c3ccccc23)c1 -0.219%
O=C(CNC(=O)C1CCCCC1)NC1=NCCS1 -0.749%
CCN(CC)c1ccc2nc3ccccc3[n+](CC)c2c1 -10.3%
CCn1c(CN2CCOCC2)nnc1SCC(=O)Nc1ccc(C(C)=O)cc1 -3.3%
CC(=O)O[C@H]1[C@H](O)[C@H](Oc2c(O)c(C)c3c4c2[C@@H](C)CC[C@@H]4[C@@H](C)C[C@H]3C=C(C)C)O[C@@H](C)[C@H]1O -3.83%
C[C@H](CO)N1C[C@H](C)[C@@H](CN(C)S(=O)(=O)c2cccs2)Oc2c(NC(=O)Nc3ccc4c(c3)OCO4)cccc2C1=O 1.42%
Cc1cc(C(=O)NCc2ccco2)on1 0.731%
FC(F)Sc1ccc(NC(=S)NC2CCCCC2)cc1 2.42%
CC1CCN(CC(O)COc2cccc(F)c2)CC1 (stereo not given) 2.47%
CCOc1ccc(-c2ccc(/C=C3/C(=N)N4C(C)=CSC4=NC3=O)o2)c([N+](=O)[O-])c1 -9.31%
N#CCc1ccc(NC(=O)/C=C/c2ccc([N+](=O)[O-])o2)cc1 -10.8%
CCOC(=O)Nc1nnc(CCc2ccccc2)s1 -0.956%
COC(=O)c1[nH]c2cc(OC)ccc2c1N 3.18%

Potency, active:
Cc1ccc(C2=NC(=O)/C(=C/c3cc(O)c(O)c(Br)c3)S2)cc1 7.36 µM
Cc1ccc(/C(O)=C/C(=O)C(=O)NNC(=O)C(O)(c2ccccc2)c2ccccc2)cc1 14.7 µM
O=C(COC(=O)c1cc(-c2ccc(Cl)s2)nc2ccccc12)NCc1ccco1 18.5 µM
O=C1Nc2ccccc2SC(c2ccccc2)C1O (stereo not given) 13.1 µM
Nc1c(C(=O)NC2CC2)sc2nc3c(c(-c4ccco4)c12)CC/C3=C/c1ccco1 7.36 µM

— PubChem BioAssay AID493168 (National Center for Advancing Translational Sciences (NCATS), 2011)
